These results are taken from PubChem BioAssay (NCI).

Holding throughout (experiment): NCI-60 one-dose screen, 48 h (100 = growth as untreated, 0 = no growth, -100 = all killed)
The subject of assay [1] is SR leukemia. Conditions: 10 µM.
Assay [2] concerns RPMI-8226 leukemia. The conditions noted are these: 10 µM.
In assay [3] the test system is OVCAR-8 ovarian. The conditions noted are these: 10 µM.
The test system of assay [4] is OVCAR-5 ovarian. Conditions: 10 µM.
For assay [5], the system named is OVCAR-4 ovarian. Conditions: 10 µM.
For assay [6], the system named is SK-OV-3 ovarian. Conditions: 10 µM.
Assay [7] deals with IGROV1 ovarian. The conditions noted are these: 10 µM.
In assay [8] the test system is OVCAR-3 ovarian. The conditions noted are these: 10 µM.
For assay [9], the system named is NCI/ADR-RES ovarian. Conditions: 10 µM.
Assay [10] deals with T-47D breast. Conditions: 10 µM.
Assay [11] concerns MDA-MB-435 melanoma. The conditions noted are these: 10 µM.
For assay [12], the system named is SW-620 colon. The conditions noted are these: 10 µM.
The test system of assay [13] is MCF7 breast. Conditions: 10 µM unless noted.
The test system of assay [14] is HCT-116 colon. The conditions noted are these: 10 µM.
Assay [15] has as its system HCC-2998 colon. The conditions noted are these: 10 µM.
The subject of assay [16] is KM12 colon. Conditions: 10 µM.
Assay [17] concerns BT-549 breast. Conditions: 10 µM.
Assay [18] has as its system HS 578T breast. Conditions: 10 µM.

Compounds without any hit were thinned out: in the full panel of roughly 83,000, 20% have a hit.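 Values shown are percent growth following 48 h exposure of cells in 96-well plates to a single concentration of compound; below 10 was considered active.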 Unmarked numbers belong to inactive results. Calls of active or inactive are those of the source.

`CCC/C=C(\C)C(C)(C#N)C(=O)OCC` (stereo unspecified): the growth was 100% in [1]; 95.1% in [2]; 101% in assay [3]; 110% in assay [4]; 107% in assay [5]; 111% in [6]. For the same compound, the growth in [7] is 107%; in assay [8], 124%; in [9] it was 110%; in assay [10], 112%; in [11], 96.3%; in assay [12], 109%. In addition, the growth was 97.1% in assay [13], 120% in assay [14], 118% in [15] and 110% in assay [16].
Consider `CC1OC(Oc2c(-c3ccc(O)c(O)c3)oc3cc(O)cc(O)c3c2=O)C(O)C(O)C1O` (stereo unspecified), for which the growth was 106% in assay [1]; 105% in assay [2]; 106% in [3]; 108% in [4]; 105% in assay [5]; 108% in [6]. Further, the growth in assay [7] was 107%; in assay [8] it was 103%; in assay [9], 111%; in assay [10], 105%; in assay [17] it was 109%; in assay [11], 111%. The growth in assay [12] is 99.8%; in assay [13], 101%; in [14], 105%; in [15], 110%; in assay [16] it was 102%.
With `COc1ccc(OC)c(/C=C2\CCc3ccccc3C2=O)c1`, the growth in assay [1] is 31.6%; in assay [2] it was 35.7%; in [3] it was 65.4%; in assay [4], 72.9%; in assay [5], 70.9%; in assay [6], 53%. Moreover, the growth is 50.9% in assay [7]; 9.47% (active) in assay [8]; 17.8% in [9]; 56.3% in [10]; 44.3% in [17]; -37.9% (active) in [11]. In addition, the growth in assay [12] was 17.4%; in assay [13], 12.1%; in [14], 19.3%; in [15], 73.9%; in assay [16], 22.8%.
In the case of `COc1cc(CN)ccc1O`, the growth was 89.5% in assay [1]; 81% in assay [2]; 102% in [3]; 95.5% in assay [4]; 108% in assay [5]; 93.8% in assay [6]. The growth was 78.7% in [7]; 105% in assay [8]; 102% in assay [18]; 94.2% in assay [9]; 94.5% in assay [10]; 103% in [12]. Besides, the growth was 83.7% in assay [13], 103% in assay [14] and 86.3% in assay [15].
For `COc1cc(OC)c2ccc(=O)oc2c1`, the growth in [1] was 125%; in [2] it was 116%; in [3], 103%; in [4], 90.3%; in assay [5], 107%; in assay [6], 112%. The growth was 130% in [7]; 110% in assay [8]; 97.1% in assay [18]; 105% in assay [9]; 111% in [17]; 107% in assay [11]. The growth in assay [12] was 101%; in [13], 100%; in [14] it was 109%; in assay [15], 94.8%; in assay [16], 98.9%.
As for `CC(C)=C(NC(=O)c1ccccc1)C(=O)O`, the growth in [1] is 95.4%; in [2] it was 87.4%; in [3] it was 104%; in assay [4], 101%; in [5], 118%; in [6], 112%. Moreover, the growth was 107% in assay [8]; 111% in assay [9]; 116% in assay [10]; 110% in assay [17]; 110% in assay [11]; 102% in assay [12]. In addition, the growth is 112% in assay [13], 117% in assay [14] and 101% in [15].
As to `Cc1ccc(Cl)cc1N1C(=O)CC(Sc2ccccc2N)C1=O` (stereo unspecified), the growth in assay [1] was 101%; in assay [2], 91.3%; in assay [3] it was 87.8%; in [4], 105%; in assay [5] it was 101%; in [6] it was 102%. Also, the growth in [8] was 106%; in assay [18], 103%; in [9] it was 101%; in assay [10], 103%; in assay [17], 111%; in assay [11], 102%. Moreover, the growth was 108% in assay [12]; 90.2% in assay [13]; 111% in assay [14]; 101% in assay [15]; 112% in assay [16].
Regarding `N#CC1(Nc2ccc3c4c(cccc24)CC3)CCCCC1`, the growth in assay [1] is 75.4%; in assay [2], 77%; in assay [3] it was 99.6%; in assay [4], 110%; in [7], 88.3%; in [8] it was 111%. For the same compound, the growth in assay [18] is 97.2%; in assay [9], 103%; in [10], 54.9%; in [17], 96.3%; in assay [11] it was 99%; in assay [12], 110%. The growth in assay [13] is 15.4%; in [14], 108%; in assay [15], 116%; in assay [16], 90.1%.
On to `CC1CCCCN1C(=S)Nc1ccc(S(=O)(=O)N2CCCCC2)cc1` (stereo unspecified), for which the growth in assay [1] is 81.1%; in assay [2] it was 74.7%; in assay [3] it was 106%; in assay [4], 100%; in assay [5], 90.4%; in [7], 138%. The growth in assay [8] is 97.7%; in [18], 88.9%; in assay [9] it was 107%; in assay [17], 93.4%; in assay [11], 96.3%; in assay [12], 93.2%. Further, the growth in assay [13] is 102%; in assay [14], 91.5%; in [15] it was 112%; in assay [16] it was 97.1%.
Turning to `CC(=O)OC(C(=O)O)c1ccccc1` (stereo unspecified), the growth was 104% in assay [1]; 88.2% in [2]; 102% in assay [3]; 105% in assay [4]; 118% in [5]; 117% in [6]. Further, the growth in [8] is 120%; in assay [9] it was 108%; in [10] it was 118%; in [17], 122%; in assay [11], 105%; in assay [12], 101%. The figures for the growth in assay [14], in assay [15] and in assay [16] were 108%, 96.3% and 106%, respectively.
